High-throughput results from PubChem BioAssay.
Shown are actives, neighbours in structure and some others; about 7.4% of the full set was active somewhere.
NPR1 antag: antagonists of human natriuretic peptide receptor Npr1; P16066; HEK293 hNpr1 GloSensor cGMP, ANP-stimulated luminescence; Potency, µM (series often up to 46.3 µM), for inactives: at the highest dose activity change, negative = inhibition, hits mostly inhibitors; 76,000 compounds, 1.6% hits; AID 1347048; calls by dose curve; note: nearly all actives have a fitted effect of over 60% in size
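Compound pre-incubated 30 min at room temperature on GloSensor-loaded HEK293 cells stably carrying hNpr1 and the pGS-40F cGMP biosensor. Stimulation uses hNppA at 0.1 nM final; luminescence is taken at baseline and 20 min post-agonist.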
SNCA expr inhib: reduces expression of the alpha-synuclein gene; HEK-293 SNCA-luciferase knock-in, luminescence, 24 h; Potency, µM (highest dose often 57.2 µM), for the others: at the highest dose activity change, negative = inhibition, hits mostly inhibitors; 140,000 compounds, 0.17% hits;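 note: plate controls were DMSO cells for no effect and cell-free wells for full effect; nearly all actives have a fitted effect of over 45% in size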
NIH3T3 tox: NIH 3T3 cell cytotoxicity; Potency, µM (titrated, usually from 96.7 µM), for the others: at the highest dose activity change, negative = cytotoxicity, hits mostly inhibitors; 94,000 compounds, 4.3% hits; AID 1345082; NIH 3T3 viability, CellTiter-Glo ATP luminescence, 48-72 h; note: nearly all actives have a fitted effect of over 55% in size
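Cytotoxicity is measured as loss of cellular ATP: NIH 3T3 cells (400/well) are exposed to compound for 48 or 72 hr at 37 °C, then CellTiter-Glo luminescence is imaged after 10 min at room temperature.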
HEK293 tox: HEK 293 cell cytotoxicity | 94,000 compounds, 6.6% hits | Potency, µM (highest dose often 115 µM), for inactives: at the top dose activity change, negative = cytotoxicity, most hits filed as inhibitors | AID 1345083 | HEK 293 viability, ATP luminescence (CellTiter-Glo), 48-72 h; note: nearly all actives have a fitted effect of over 60% in size
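Pintool-delivered compounds were incubated with HEK 293 cells (250 cells/well) at 37 degree Celsius for 48 or 72 hr. ATP-dependent luminescence (CellTiter-Glo) then reported remaining viable cells.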
FLuc inh: Photinus pyralis luciferase inhibition; P08659; purified P. pyralis luciferase, luminescence, biochemical; Potency, µM (titrated, usually from 115 µM), usual class: inhibitors; 76,000 compounds, 2.5% hits; AID 1347043; note: nearly all actives have a fitted effect of over 65% in size
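Biochemical qHTS: compound (6-point titration) added to 10uM D-luciferin plus 10uM ATP in Tris acetate pH 7.5 buffer with Mg, Tween-20 and BSA, then purified enzyme at 10nM; light output imaged.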
HEK293 viab: reduces viability of HEK-293 SNCA reporter cells; HEK-293-SNCA-luc viability, GF-AFC fluorescence, 24 h; Potency, µM (titrated, usually from 57.1 µM), inactives show top-dose activity change, negative = cytotoxicity, actives largely listed as cytotoxic; 150,000 compounds, 0.12% hits; AID 1671193;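 note: 0% = DMSO-treated cells and -100% = medium-only wells without cells; nearly all actives have a fitted effect of over 30% in size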
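Cytotoxicity counterscreen: after 24 h compound treatment of genome-edited SNCA-luciferase HEK-293 cells, live-cell protease substrate GF-AFC read by fluorescence after 30 min; activity scaled between DMSO (0%) and medium-only (-100%), curves Hill-fitted.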
* = called active by the depositor; ! = not confirmed by another sample; [ ] = remark or other dose. Unless noted, calls come from the whole dose curve; as a rule, active = well fitted curve in the direction sought with a large enough effect; inconclusive = small, poorly fitted or top-dose-only effect, or another doubt; inactive = no such curve, though single readings can be large; an effect the other way counts as inactive or inconclusive. Unless noted, % is set by controls: 0 for no effect and ±100 for the full control effect; potency is the fitted concentration of half-maximal effect.

For CC(C)NC(=O)N1CC[C@H](n2c(=O)n(C)c3cccnc32)C1 the results were SNCA expr inhib 2.6%, NIH3T3 tox inactive, HEK293 tox 1.0% and HEK293 viab 2.0%.
`C/C1=C/CCC2=CC(OC2=O)C(C)(C)/C=C/C1=O` (stereo not given) gave HEK293 viab 7.52µM*.
COc1cccc(C(O)c2nc(C(=O)Nc3ccc(OC)c(OC)c3)c(C)o2)c1 (stereo not given) was read as NPR1 antag 3.3%[70.6 µM], SNCA expr inhib 2.1%[87.6 µM], NIH3T3 tox -23.8%[138 µM], HEK293 tox inconclusive, FLuc inh 25.1µM* and HEK293 viab 2.3%[87.6 µM].
`O=C(NC1CCCN(CCn2nc3n(c2=O)CCCC3)C1)c1ccncc1` (stereo not given) gave NIH3T3 tox -20.2% and HEK293 tox -7.7%.
`CCc1nc2c(c(-c3ccc(O)cc3)n1)CN(C(=O)C1CCCC1)CC2` gave SNCA expr inhib -5.2%, NIH3T3 tox inconclusive, HEK293 tox 39.8µM* and HEK293 viab 1.2%.
For O=C1CC2(CCN(C(=O)c3ccc(C(F)(F)F)cc3)CC2)Oc2cc(Cl)ccc21 the results were NPR1 antag -20.4%, SNCA expr inhib -17.4%, NIH3T3 tox 25.1µM*, HEK293 tox 35.5µM*, FLuc inh inactive and HEK293 viab -8.5%.
Screening O=C(CC1CCCN(c2cnn(CC3CC3)c(=O)c2)C1)NCc1ccccc1 (stereo not given) returned NPR1 antag -9.7%, SNCA expr inhib inconclusive, NIH3T3 tox 35.5µM*, HEK293 tox inconclusive, FLuc inh inactive and HEK293 viab -20.8%.
`CC(C)C(=O)NC1CCN(C(=O)c2ccc(-c3cccs3)cc2)CC1` gave SNCA expr inhib -1.9%[87.6 µM], NIH3T3 tox inconclusive, HEK293 tox 70.8µM* and HEK293 viab -5.9%[12.5 µM].
Screening Cc1nn(-c2cccc(Br)c2)c(C)c1[C@@H]1C=C[C@@H](NC(=O)CCCC(=O)O)C1 returned NPR1 antag 3.2%, SNCA expr inhib -3.7%, NIH3T3 tox inactive, HEK293 tox inactive, FLuc inh inactive and HEK293 viab 0.8%.
For COc1cccc(-c2cc3c(=O)n(CCNC(=O)Cc4ccccc4C)ccn3n2)c1 the results were NPR1 antag -25.9%, SNCA expr inhib 23.7%, NIH3T3 tox -17.2%, HEK293 tox 4.2%, FLuc inh inconclusive and HEK293 viab 0.6%.
CCOCCOC1CCN(C(=O)c2cccc3[nH]ccc23)CC1 was read as NPR1 antag -1.3%, SNCA expr inhib 54.1%, NIH3T3 tox inactive, HEK293 tox -1.6%, FLuc inh 35.5µM* and HEK293 viab -9.7%[12.5 µM].
For Cc1ccc(-c2cccc(CN)c2)c(C)c1 the results were SNCA expr inhib 19.4%[87.6 µM], NIH3T3 tox 28.2µM*, HEK293 tox 44.7µM* and HEK293 viab 2.1%[87.6 µM].
Screening COc1ccc(C(=O)NC2CCCN(c3ccc4nnc(-c5ccccc5)n4n3)C2)cc1 (stereo not given) returned NIH3T3 tox inconclusive and HEK293 tox 22.4µM*.
`CCn1c(C2CCCN(C(=O)Nc3ccccc3F)C2)nn(C)c1=O` (stereo not given) gave SNCA expr inhib 11.2%, NIH3T3 tox -18.1%, HEK293 tox -7.9% and HEK293 viab 1.0%.
c1ccc(-c2nc3c(c(NCC4OCCc5ccccc54)n2)CCNC3)nc1 (stereo not given) was read as NPR1 antag -3.3%, SNCA expr inhib 131.1%, NIH3T3 tox 39.8µM*, HEK293 tox inconclusive, FLuc inh inconclusive and HEK293 viab -7.4%.
CCCCCC(=O)N1CC(=O)N(Cc2c(OC)cccc2OC)CC(O)C1 (stereo not given) was read as NIH3T3 tox -25.9% and HEK293 tox inconclusive.
`Cc1ccccc1CC1(CO)CCCN(c2ccc(-c3nccn3C)nn2)C1` (stereo not given) gave NPR1 antag inconclusive, SNCA expr inhib inconclusive, NIH3T3 tox inconclusive, HEK293 tox 31.6µM*, FLuc inh inactive and HEK293 viab inconclusive.
For CN(C)Cc1cc(C[C@@H]2C[C@H](N(Cc3ccco3)Cc3ccco3)C2(C)C)no1 the results were NPR1 antag -3.9%[70.6 µM], SNCA expr inhib inconclusive, NIH3T3 tox 79.4µM*, HEK293 tox 70.8µM*, FLuc inh inactive and HEK293 viab 3.1%[87.6 µM].
COc1cc(CNC(=O)c2nc(C(O)c3ccccn3)oc2C)cc(OC)c1 (stereo not given) was read as NPR1 antag -15.9%[70.6 µM], SNCA expr inhib -13.9%[87.6 µM], NIH3T3 tox 79.4µM*, HEK293 tox inconclusive, FLuc inh inactive and HEK293 viab -4.4%[87.6 µM].
`CCCCNC(=O)CC(c1cccc2c1OCO2)c1c[nH]c2c(CC)cccc12` (stereo not given) gave NPR1 antag -12.6%, SNCA expr inhib -15.7%, NIH3T3 tox inconclusive, HEK293 tox 44.7µM*, FLuc inh inactive and HEK293 viab -2.5%.
`CCN1C[C@H]2COc3ccc(C)cc3[C@H]2N(C(=O)c2ccccc2)CCC1=O` gave NIH3T3 tox -23.8% and HEK293 tox inconclusive.
COc1cccc(-c2cc3c(=O)n(CCNC(=O)c4cc(F)ccc4F)ccn3n2)c1 was read as NPR1 antag inconclusive, SNCA expr inhib 4.7%, NIH3T3 tox inconclusive, HEK293 tox inconclusive, FLuc inh 7.08µM* and HEK293 viab -26.5%.
Screening CSc1ccc(-c2cccc(C(=O)NCC(=O)N3CCOCC3)c2)cc1 returned SNCA expr inhib 58.6%, NIH3T3 tox inconclusive, HEK293 tox inconclusive and HEK293 viab 0.5%.
For O=C(NC1CCCc2c1[nH]c1c(Cl)cccc21)C1(c2ccccc2)CCOCC1 (stereo not given) the results were NPR1 antag 0.6%, SNCA expr inhib 1.9%, NIH3T3 tox -22.8%, HEK293 tox -4.7%, FLuc inh inactive and HEK293 viab 1.2%.
O=C(Cc1ccccc1)Nc1ccc([C@@H](O)[C@H]2COCC(=O)N2Cc2ccc(C(F)(F)F)cc2)cc1 was read as NPR1 antag 0.0%, SNCA expr inhib 3.9%, NIH3T3 tox 79.4µM*, HEK293 tox inconclusive, FLuc inh inactive and HEK293 viab -21.0%.
`CCOc1ccc(NC(=O)c2ccc3c(c2)N(CC)C2CCCCN2C3=O)cc1` (stereo not given) gave NPR1 antag -8.7%, SNCA expr inhib -16.6%, NIH3T3 tox 22.4µM*, HEK293 tox 31.6µM*, FLuc inh inactive and HEK293 viab 3.5%[12.5 µM].
